Data from PubChem BioAssay (NCATS).
Records with an inconclusive call do not appear. Calls of active or inactive are those of the source. Calls follow the shape of the dose curve; as a rule, active = well fitted cell-killing curve with a large enough effect; inconclusive = small, poorly fitted or top-dose-only effect; inactive = flat fitted curve, though single readings scatter.

experiment: Cell Viability - H-4-II-E (AID 543); conditions: H-4-II-E rat hepatoma viability; series mostly up to 92.2 µM; activity change, negative = cytotoxic: at the top concentration;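 also: cells exposed to compound for 40 hours; nearly all actives have a fitted effect of over 35% in size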; as to activity change, negative = cytotoxic: % is scaled to controls: 0 for no effect and ±100 for the full control effect
Summary of the method: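 Luminescent ATP signal (CellTiter-Glo) served as the viability read-out, with cytotoxicity seen as a concentration-dependent ATP drop. Cells were treated for 40 hours in complete medium. AC50 values derive from Hill-equation modelling.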
Potency is read from the fitted curve at half-maximal effect.

| Compound | Potency | activity change, negative = cytotoxic |
| --- | --- | --- |
| Oc1ccc2cc(SSc3ccc4cc(O)ccc4c3)ccc2c1 | 50.1 µM (active) |  |
| Nc1ccc2cc3ccccc3cc2c1 |  | -17% (inactive) |
| CN(C)c1ccc(C2(c3ccc(N(C)C)cc3)OC(=O)c3cc(N(C)C)ccc32)cc1 |  | -3.47% (inactive) |
| Cc1cc(Nc2ccc(O)cc2)ccc1N | 39.8 µM (active) |  |
| Cc1cc(O)c(C(C)(C)C)cc1Sc1cc(C(C)(C)C)c(O)cc1C | 25.1 µM (active) |  |
| C=C(C)c1ccccc1 |  | -1.73% (inactive) |
| c1cc(OCC2CO2)cc(OCC2CO2)c1 (centres undefined) | 39.8 µM (active) |  |
| ClC1=C(Cl)C(Cl)(Cl)C(Cl)=C1Cl |  | 0.158% (inactive) |
| C=CC(=O)OCCOCCOC(=O)C=C | 20 µM (active) |  |
| C/C=C1\C(=O)C[C@H]2[C@@H]3CCC4=CC(=O)CC[C@]4(C)[C@H]3CC[C@]12C | 39.8 µM (active) |  |
| CNc1ccc(O)cc1 | 20 µM (active) |  |
| CC(=O)Nc1ccc(C(=O)CCl)cc1 | 10 µM (active) |  |
| CCC(C)Nc1ccc(NC(C)CC)cc1 (centres undefined) | 6.31 µM (active) |  |
| O=C=Nc1ccc(Cc2ccc(N=C=O)cc2)cc1 |  | -11.2% (inactive) |
| c1ccc2c(c1)ccc1cc3c(ccc4ccccc43)cc12 |  | -8.67% (inactive) |
| CC/C(=C(\c1ccccc1)c1ccc(OCCN(C)C)cc1)c1ccc(O)cc1 | 39.8 µM (active) |  |
| O=[N+]([O-])c1cc([N+](=O)[O-])c2ccc(S(=O)(=O)O)cc2c1O |  | -2.69% (inactive) |
| O=Cc1ccc(Cl)c(Cl)c1 |  | 1.36% (inactive) |

experiment: Cell Viability - SH-SY5Y (AID 544); conditions: SH-SY5Y neuroblastoma cell viability; viability change, negative = cytotoxic: at 92.2 µM (top of the series);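 also: cells exposed to compound for 40 hours; nearly all actives have a fitted effect of over 55% in size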;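 as to viability change, negative = cytotoxic: 0% = DMSO alone and -100% = 100 µM tamoxifen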
Summary of the method: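 Luminescent ATP read-out (CellTiter-Glo) measures loss of viable SH-SY5Y neuroblastoma cells after 40 hr compound exposure at 37 °C. AC50 values derive from standard Hill modelling of qHTS concentration-response data.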

| Compound | viability change, negative = cytotoxic | Potency |
| --- | --- | --- |
| Oc1ccc2cc(SSc3ccc4cc(O)ccc4c3)ccc2c1 | -101% (active) |  |
| Nc1ccc2cc3ccccc3cc2c1 | -30.8% (inactive) |  |
| CN(C)c1ccc(C2(c3ccc(N(C)C)cc3)OC(=O)c3cc(N(C)C)ccc32)cc1 | 0.151% (inactive) |  |
| Cc1cc(Nc2ccc(O)cc2)ccc1N |  | 6.31 µM (active) |
| Cc1cc(O)c(C(C)(C)C)cc1Sc1cc(C(C)(C)C)c(O)cc1C |  | 31.6 µM (active) |
| C=C(C)c1ccccc1 | 12.4% (inactive) |  |
| c1cc(OCC2CO2)cc(OCC2CO2)c1 (centres undefined) |  | 0.251 µM (active) |
| ClC1=C(Cl)C(Cl)(Cl)C(Cl)=C1Cl | -9.61% (inactive) |  |
| C=CC(=O)OCCOCCOC(=O)C=C |  | 6.31 µM (active) |
| C/C=C1\C(=O)C[C@H]2[C@@H]3CCC4=CC(=O)CC[C@]4(C)[C@H]3CC[C@]12C | -80.2% (active) |  |
| O=C1OC(O)C(C(Cl)Cl)=C1Cl (centres undefined) |  | 15.8 µM (active) |
| CNc1ccc(O)cc1 |  | 2 µM (active) |
| CC(=O)Nc1ccc(C(=O)CCl)cc1 |  | 3.16 µM (active) |
| CCC(C)Nc1ccc(NC(C)CC)cc1 (centres undefined) |  | 5.01 µM (active) |
| O=C=Nc1ccc(Cc2ccc(N=C=O)cc2)cc1 | -3.69% (inactive) |  |
| c1ccc2c(c1)ccc1cc3c(ccc4ccccc43)cc12 | -9.78% (inactive) |  |
| CC/C(=C(\c1ccccc1)c1ccc(OCCN(C)C)cc1)c1ccc(O)cc1 |  | 31.6 µM (active) |
| c1ccc2c(c1)-c1cccc3c1c-2cc1ccccc13 | -21.6% (inactive) |  |
| O=[N+]([O-])c1cc([N+](=O)[O-])c2ccc(S(=O)(=O)O)cc2c1O | 4.56% (inactive) |  |
| O=Cc1ccc(Cl)c(Cl)c1 | -7.08% (inactive) |  |

experiment: Cell Viability - Renal Proximal Tubule (AID 545); conditions: renal proximal tubule cells viability, primary cells of rat origin; activity change, negative = cytotoxicity: at 91.7 µM (top of the series);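 also: cells exposed to compound for 40 hours; nearly all actives have a fitted effect of over 40% in size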;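 as to activity change, negative = cytotoxicity: 0% = DMSO only and -100% = 100 µM tamoxifen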
Summary of the method: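 Viability taken as intracellular ATP (CellTiter-Glo luminescence) after 40 hr, 37 °C compound treatment of primary proximal tubule cells from rat kidney, 1000 cells/well; Hill-equation fits of qHTS concentration-response data gave AC50.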

| Compound | activity change, negative = cytotoxicity | Potency |
| --- | --- | --- |
| Oc1ccc2cc(SSc3ccc4cc(O)ccc4c3)ccc2c1 | -82.8% (active) |  |
| Nc1ccc2cc3ccccc3cc2c1 | -10.5% (inactive) |  |
| CN(C)c1ccc(C2(c3ccc(N(C)C)cc3)OC(=O)c3cc(N(C)C)ccc32)cc1 | -5.56% (inactive) |  |
| Cc1cc(Nc2ccc(O)cc2)ccc1N | -25.1% (inactive) |  |
| Cc1cc(O)c(C(C)(C)C)cc1Sc1cc(C(C)(C)C)c(O)cc1C |  | 25.1 µM (active) |
| C=C(C)c1ccccc1 | -4.83% (inactive) |  |
| Cc1ccc(S(=O)(=O)Oc2ccc(N=Nc3ccc(-c4ccc(N=Nc5c(O)ccc6cc(S(=O)(=O)O)cc(S(=O)(=O)O)c56)c(C)c4)cc3C)cc2)cc1 |  | 31.6 µM (active) |
| O=C1OC2(c3cc(Br)c(O)c(Br)c3Oc3c2cc(Br)c(O)c3Br)c2c(Cl)c(Cl)c(Cl)c(Cl)c21 | -25.7% (inactive) |  |
| c1cc(OCC2CO2)cc(OCC2CO2)c1 (centres undefined) |  | 31.6 µM (active) |
| ClC1=C(Cl)C(Cl)(Cl)C(Cl)=C1Cl | -7.46% (inactive) |  |
| C=CC(=O)OCCOCCOC(=O)C=C |  | 20 µM (active) |
| O=C1OC(O)C(C(Cl)Cl)=C1Cl (centres undefined) |  | 31.6 µM (active) |
| CC(=O)Nc1ccc(C(=O)CCl)cc1 |  | 31.6 µM (active) |
| CCC(C)Nc1ccc(NC(C)CC)cc1 (centres undefined) | -100% (active) |  |
| O=C=Nc1ccc(Cc2ccc(N=C=O)cc2)cc1 | -5.94% (inactive) |  |
| c1ccc2c(c1)ccc1cc3c(ccc4ccccc43)cc12 | -1.88% (inactive) |  |
| CC/C(=C(\c1ccccc1)c1ccc(OCCN(C)C)cc1)c1ccc(O)cc1 | -109% (active) |  |
| c1ccc2c(c1)-c1cccc3c1c-2cc1ccccc13 | -10.8% (inactive) |  |
| O=[N+]([O-])c1cc([N+](=O)[O-])c2ccc(S(=O)(=O)O)cc2c1O | -1.62% (inactive) |  |
| O=Cc1ccc(Cl)c(Cl)c1 | 1.24% (inactive) |  |

experiment: Cell Viability - Mesenchymal (AID 546); conditions: mesenchymal cells viability, qHTS; activity change, negative = cytotoxicity: at 91.7 µM (top of the series);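 also: cells exposed to compound for 40 hours before reading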;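 as to activity change, negative = cytotoxicity: 0% = DMSO only and -100% = 100 µM tamoxifen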
Summary of the method: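 Human kidney mesenchymal cells from normal renal glomeruli, 1000 cells/well, rested 5 hr at 37 °C, then treated 40 hr at 37 °C in complete medium. Cellular ATP read by CellTiter-Glo luminescence; AC50 from Hill-equation fits.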

| Compound | activity change, negative = cytotoxicity | Potency |
| --- | --- | --- |
| Nc1ccc2cc3ccccc3cc2c1 | 0.436% (inactive) |  |
| CN(C)c1ccc(C2(c3ccc(N(C)C)cc3)OC(=O)c3cc(N(C)C)ccc32)cc1 | -1.81% (inactive) |  |
| Cc1cc(O)c(C(C)(C)C)cc1Sc1cc(C(C)(C)C)c(O)cc1C |  | 15.8 µM (active) |
| C=C(C)c1ccccc1 | 4.37% (inactive) |  |
| Cc1ccc(S(=O)(=O)Oc2ccc(N=Nc3ccc(-c4ccc(N=Nc5c(O)ccc6cc(S(=O)(=O)O)cc(S(=O)(=O)O)c56)c(C)c4)cc3C)cc2)cc1 |  | 31.6 µM (active) |
| ClC1=C(Cl)C(Cl)(Cl)C(Cl)=C1Cl | 11.3% (inactive) |  |
| C=CC(=O)OCCOCCOC(=O)C=C | -100% (active) |  |
| C/C=C1\C(=O)C[C@H]2[C@@H]3CCC4=CC(=O)CC[C@]4(C)[C@H]3CC[C@]12C | -11.1% (inactive) |  |
| CNc1ccc(O)cc1 |  | 31.6 µM (active) |
| CC(=O)Nc1ccc(C(=O)CCl)cc1 |  | 12.6 µM (active) |
| CCC(C)Nc1ccc(NC(C)CC)cc1 (centres undefined) |  | 12.6 µM (active) |
| O=C=Nc1ccc(Cc2ccc(N=C=O)cc2)cc1 | -2.24% (inactive) |  |
| c1ccc2c(c1)ccc1cc3c(ccc4ccccc43)cc12 | -3.83% (inactive) |  |
| CC/C(=C(\c1ccccc1)c1ccc(OCCN(C)C)cc1)c1ccc(O)cc1 |  | 31.6 µM (active) |
| O=[N+]([O-])c1cc([N+](=O)[O-])c2ccc(S(=O)(=O)O)cc2c1O | 10.9% (inactive) |  |
| O=Cc1ccc(Cl)c(Cl)c1 | 7.76% (inactive) |  |
